In experiment [1] the test system is Plasmodium falciparum Sir2 (PF13_0152, Sir2A). Description: Plasmodium falciparum Sir2A binding compounds – biochemical, small-molecule microarray, 635 nm fluorescence, primary screen (AID 1098).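 Note: score merges spot fluorescence intensity with its signal-to-noise ratio.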 The conditions noted are these: fluorescence 635 nm, higher = more signal.
A short description of experiment [2]: probe aDKK1 binding to arrayed compounds – biochemical, biotinylated probe, 635/667 nm fluorescence, primary screen (AID 1099).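 Note: score merges 667nm spot fluorescence with signal to noise across triplicate slides; reference of the scale not given here.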 The conditions noted are these: small-molecule microarray, higher = more signal.
Experiment [3] is described as follows: probe aCHRDL2 binding to arrayed compounds – biochemical, biotinylated probe, 635/667 nm fluorescence, primary screen (AID 1100). The settings on record: small-molecule microarray, higher = more signal.
Experiment [4] in a line: change in splice reporter luminescence, either direction, cell-based, HEK293, spliceosome inhibition project, primary screen (AID 1101).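 Note: HEK293 cells carrying a splicing-competent luciferase reporter gene; test concentration not given here.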 The conditions noted are these: HEK293 splicing luciferase reporter, 24 h, higher = more signal, called active from +8 up or from −8 down. (Reporter assays use an easily measured gene product as a stand-in for the process of interest.)
Experiment [5] concerns the target Fibroblast growth factor 10 (Homo sapiens) (UniProt O15520). As to the kind of experiment: compounds binding fibroblast growth factor 10 – biochemical, small-molecule microarray, 635 nm fluorescence, primary screen (AID 1102). The settings on record: FGF10 binding, fluorescence 635 nm, higher = more signal.
In experiment [6] the test system is glycogen synthase kinase-3 (GSK3A per assay name; protocol says GSK3B). Description: compounds binding glycogen synthase kinase-3 – biochemical, small-molecule microarray, 635 nm fluorescence, GSK3A, primary screen (AID 1103). Note: the record names both GSK3A and GSK3B. The settings on record: fluorescence 635 nm, higher = more signal.
The target in experiment [7] is Epidermal growth factor receptor (Homo sapiens) (UniProt P00533). Description: compounds binding epidermal growth factor receptor – biochemical, small-molecule microarray, 635 nm fluorescence, primary screen (AID 1104).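 Note: score merges 667 nm emission intensity with spot signal to noise over triplicate slides.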 The conditions noted are these: EGFR binding, higher = more signal.
The target in experiment [8] is Follistatin-related protein 3 (Homo sapiens) (UniProt O95633). Description: compounds binding follistatin-related protein 3 – biochemical, small-molecule microarray, 635 nm fluorescence, primary screen (AID 1105).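 Note: score merges emission near 667 nm and signal to noise per printed spot across three slides.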 The settings on record: FSTL3 binding, higher = more signal.
For experiment [9], the target named is Dickkopf-related protein 1 (Homo sapiens) (UniProt O94907). Description: small molecules binding DKK1 protein – biochemical, small-molecule microarray, 635 nm fluorescence scan, primary screen (AID 1106).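 Note: score merges emission near 667 nm with signal to noise over three replicate slides.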 The conditions noted are these: higher = more signal.
Experiment [10] has as its system Inhibin beta A chain (activin A). Description: small molecules binding activin A – biochemical, small-molecule microarray, 635 nm fluorescence scan, primary screen (AID 1107).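 Note: mouse activin A protein probed at 4.33 µg/mL on printed slides; score merges bound-protein fluorescence near 667 nm with spot signal-to-noise.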 The settings on record: INHBA, higher = more signal.

Values joined by “and” are separate entries in the source; they are usually repeats but may differ in a detail not shown here. Identical values can stand only once. Active and inactive are the calls of the source.

Chain of Epidermal growth factor receptor (Homo sapiens) (P00533 whole entry, looked up): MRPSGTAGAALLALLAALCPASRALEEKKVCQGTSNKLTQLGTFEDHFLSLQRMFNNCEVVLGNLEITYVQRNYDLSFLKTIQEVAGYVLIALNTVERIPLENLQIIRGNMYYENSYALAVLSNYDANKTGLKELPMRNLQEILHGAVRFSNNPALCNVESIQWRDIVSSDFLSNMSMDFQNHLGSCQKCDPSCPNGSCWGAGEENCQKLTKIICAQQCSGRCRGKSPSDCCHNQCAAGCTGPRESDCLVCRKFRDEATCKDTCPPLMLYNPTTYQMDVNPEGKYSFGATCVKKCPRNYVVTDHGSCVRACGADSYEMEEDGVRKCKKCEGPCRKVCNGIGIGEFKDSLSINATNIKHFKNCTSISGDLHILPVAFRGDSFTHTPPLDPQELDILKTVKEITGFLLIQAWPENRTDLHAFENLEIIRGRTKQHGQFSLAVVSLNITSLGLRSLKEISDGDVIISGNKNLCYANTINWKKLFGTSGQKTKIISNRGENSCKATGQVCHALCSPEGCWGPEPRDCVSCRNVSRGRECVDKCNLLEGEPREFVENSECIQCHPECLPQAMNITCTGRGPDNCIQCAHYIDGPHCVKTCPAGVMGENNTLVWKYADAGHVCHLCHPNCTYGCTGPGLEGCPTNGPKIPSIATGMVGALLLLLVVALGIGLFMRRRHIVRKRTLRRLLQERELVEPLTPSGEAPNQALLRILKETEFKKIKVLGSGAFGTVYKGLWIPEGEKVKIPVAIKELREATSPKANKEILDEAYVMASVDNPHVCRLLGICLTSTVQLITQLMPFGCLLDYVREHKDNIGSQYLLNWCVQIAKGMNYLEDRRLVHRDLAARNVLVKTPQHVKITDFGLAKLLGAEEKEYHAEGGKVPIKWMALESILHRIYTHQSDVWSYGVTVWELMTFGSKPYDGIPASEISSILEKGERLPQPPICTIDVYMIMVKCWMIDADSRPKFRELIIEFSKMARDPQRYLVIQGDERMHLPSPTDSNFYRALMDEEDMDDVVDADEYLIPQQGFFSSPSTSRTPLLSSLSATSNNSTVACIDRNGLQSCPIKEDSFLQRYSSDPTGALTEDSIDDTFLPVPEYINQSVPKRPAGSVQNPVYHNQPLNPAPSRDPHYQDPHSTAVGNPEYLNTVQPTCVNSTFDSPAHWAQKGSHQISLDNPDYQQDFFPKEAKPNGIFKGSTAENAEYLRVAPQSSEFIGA
Chain of Dickkopf-related protein 1 (Homo sapiens) (O94907 whole entry, looked up): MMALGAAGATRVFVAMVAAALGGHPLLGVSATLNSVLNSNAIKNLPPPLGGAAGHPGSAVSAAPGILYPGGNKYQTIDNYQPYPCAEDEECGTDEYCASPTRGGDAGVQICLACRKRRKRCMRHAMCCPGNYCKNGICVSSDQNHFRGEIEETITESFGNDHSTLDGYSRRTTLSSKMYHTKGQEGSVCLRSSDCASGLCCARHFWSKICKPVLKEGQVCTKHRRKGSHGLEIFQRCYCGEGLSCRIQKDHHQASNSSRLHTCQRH
Chain of Follistatin-related protein 3 (Homo sapiens) (O95633 whole entry, looked up): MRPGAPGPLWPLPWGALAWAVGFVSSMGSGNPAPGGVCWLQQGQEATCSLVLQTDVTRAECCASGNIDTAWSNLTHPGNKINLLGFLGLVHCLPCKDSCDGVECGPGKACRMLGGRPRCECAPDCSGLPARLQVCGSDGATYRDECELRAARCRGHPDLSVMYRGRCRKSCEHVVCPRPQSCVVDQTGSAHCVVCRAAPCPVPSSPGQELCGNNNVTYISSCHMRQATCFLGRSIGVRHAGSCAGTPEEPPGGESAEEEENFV
Chain of Fibroblast growth factor 10 (Homo sapiens) (O15520 whole entry, looked up): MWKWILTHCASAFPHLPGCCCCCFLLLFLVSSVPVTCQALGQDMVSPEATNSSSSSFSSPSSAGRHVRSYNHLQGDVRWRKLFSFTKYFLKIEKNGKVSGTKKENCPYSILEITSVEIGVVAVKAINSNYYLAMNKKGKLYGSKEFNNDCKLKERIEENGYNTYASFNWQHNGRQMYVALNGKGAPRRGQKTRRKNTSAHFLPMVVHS

With `C=CCN(C(=O)C(c1cccs1)N(CCOCCO)C(=O)/C=C\C(=O)O)C(C)(C)C` (stereo not given), the composite z-score in experiment [1] is -1.45 and 1.17; in [2] it was -0.214 and -0.188; in experiment [3] it was 0.336 and 0.718; in experiment [5], -1.34 and -1.24; in experiment [6] it was -1.46 and -0.651; in experiment [7], -1.21 and -0.944. Moreover, the composite z-score in [8] was -1.64 and -1.94; in experiment [9], -2.14 and -2.17; in experiment [10], -0.96 and -1.53. Further, the z-score in [4] was -0.0364 (inactive) and 0.0433 (inactive).
Take `CCN1C(=O)[C@H]2[C@H]3[C@H](O)[C@H](O)CC(=NOC)[C@@H]3CC[C@H]2C1=O`: the composite z-score in [1] was 0.767; in experiment [2], -0.0904; in [3], -0.0826; in experiment [5], -0.0502; in experiment [6] it was -0.595; in experiment [7], 0.1. Moreover, the composite z-score in experiment [8] is -0.0407; in experiment [9], 0.179; in experiment [10] it was 0.39. The z-score in [4] was 0.302 (inactive).
Take `Cc1cc2c(nc1C)CCCN2CC(C)ON=C[C@@H](C)[C@H](OCc1ccccc1)C(C)C` (stereo not given in full): the composite z-score is -0.146 in experiment [1]; -0.14 in experiment [2]; -0.499 in experiment [3]; -0.375 in experiment [5]; -0.857 in experiment [6]; 0.0333 in experiment [7]. The composite z-score is -0.0161 in [8], 0.227 in experiment [9] and 0.622 in [10]. Moreover, in [4], the z-score was 0.332 (inactive).
On to `CCOC(=O)C[C@H]1[C@H](OC(=O)c2ccccc2-c2ccccc2)[C@@H](NC(=O)c2ccccc2)c2cc(OCCCO)ccc2N1C(=O)c1ccc2ccccc2n1`, for which the composite z-score in experiment [1] is -0.134 and 0.522; in experiment [2], 0.298 and -0.106; in [3], 0.229 and 0.0414; in experiment [5], 0.97 and 0.586; in [6] it was 0.612 and 0.576; in experiment [7], 0.284 and 0.207. Also, the composite z-score is 0.47 and 0.8 in experiment [8]; 0.452 and 0.19 in [9]; 0.227 and 0.981 in [10]. Also, the z-score in [4] was -0.0583 (inactive) and -0.0708 (inactive).
Regarding `COC(=O)C1=C(C)N(Cc2ccccc2)[C@]23O[C@](C(=O)OC)(C(=O)N2[C@@H]1c1ccccc1)[C@@H](C(=O)OC)[C@H]3C(=O)OC`, the composite z-score in experiment [1] was -0.16 and 0.25; in experiment [2], -0.188 and -0.2; in [3], -0.248 and -0.593; in experiment [5] it was 0.393 and 0.372; in experiment [6] it was -0.969 and 0.317; in experiment [7], -0.574 and 0.608. For the same compound, the composite z-score is -1.14 and 0.664 in experiment [8]; -0.0647 and 0.549 in experiment [9]; 0.59 and 0.153 in [10]. Besides, in [4], the z-score was -0.259 (inactive) and 0.0138 (inactive).
Regarding `COC(=O)C1=C(C)N(Cc2ccccc2)C2=C3C(=O)N(c4ccccc4)C(=O)[C@@H]3[C@@](O)(C(=O)OC)C(=O)N2[C@@H]1c1ccccc1`, the composite z-score in experiment [1] was -0.0191 and 0.501; in experiment [2], -0.0254 and -0.186; in [3] it was -0.914 and -0.616; in experiment [5], 1.17 and 0.553; in experiment [6], 0.387 and 0.542; in experiment [7], 0.566 and 0.369. Besides, the composite z-score was 0.802 and 0.527 in experiment [8]; 0.603 and 0.58 in [9]; -0.042 and -0.581 in experiment [10]. Further, the z-score in experiment [4] was 0.0988 (inactive) and -2.38 (inactive).
On to `C=CCN(C(=O)C(c1cccs1)N(C(=O)/C=C\C(=O)O)c1c(Cl)cccc1CO)C(C)(C)C` (stereo not given), for which the composite z-score in experiment [1] was 1.25 and -0.0135; in [2] it was 0.352 and 0.285; in [3], 1.38 and 1.31; in experiment [5], -2.54 and -1.41; in experiment [6], -2.14 and -1.33; in [7] it was -2.12 and -2.63. Also, the composite z-score is -2.45 and -2.23 in experiment [8]; -3.69 and -3.04 in [9]; -3.4 and -1.92 in experiment [10]. For the same compound, the z-score in experiment [4] was -0.321 (inactive) and -0.297 (inactive).
Turning to `CO[C@@H]1C=CCC(=O)N2CCC[C@H]2C(=O)OC[C@H](C)C(=O)OC[C@H]1C`, the composite z-score was 0.517 in [1]; -0.33 in experiment [2]; -0.966 in experiment [3]; 0.243 in experiment [5]; 0.396 in [6]; 0.612 in [7]. For the same compound, the composite z-score is 0.875 in experiment [8], 1.26 in [9] and 0.358 in experiment [10]. Moreover, the z-score in experiment [4] was -0.25 (inactive).
Regarding `CC(C)OC(=O)C=C1C[C@@H](c2cccc(C(F)(F)F)c2)O[C@@H](c2cccc(C(F)(F)F)c2)O1`, the composite z-score in experiment [1] was 0.937 and 1.55; in experiment [2], 0.326 and -0.186; in experiment [3], 0.605 and -0.185; in experiment [5], -0.135 and -0.527; in experiment [6], 0.335 and 0.267; in experiment [7], -1.14 and -1.45. The composite z-score was -0.815 and -1.39 in [8]; -0.49 and -0.776 in experiment [9]; -0.347 and -0.587 in experiment [10]. Besides, in [4], the z-score was 1.12 (inactive) and -1.24 (inactive).
Turning to `COC(=O)CC=C[C@@H](C)[C@@H](CO)NS(=O)(=O)c1ccc(C)cc1`, the composite z-score in experiment [1] was 0.266 and 0.348; in experiment [2], -0.393 and -0.371; in experiment [3], -0.591 and -0.895; in [5] it was 0.394 and 0.774; in [6], 0.635 and 0.827; in experiment [7], 0.667 and 0.395. Further, the composite z-score in experiment [8] is 0.505 and 1.3; in experiment [9], 0.998 and 0.71; in [10], 0.0232 and -0.0806. In addition, the z-score in experiment [4] is 0.538 (inactive) and -0.445 (inactive).
Consider `CO[C@H]1COC(=O)CC=C[C@@H](C)COC(=O)[C@@H](OCc2ccccc2)C=C[C@@H]1C`, for which the composite z-score in experiment [1] was 0.661; in experiment [2], -0.533; in experiment [3] it was -1.54; in [5], 0.241; in experiment [6], 1.1; in experiment [7], 0.831. Moreover, the results for the composite z-score in [8], in [9] and in experiment [10] were 1.32, 0.644 and 1.57, respectively. For the same compound, in experiment [4], the z-score is 0.19 (inactive).
Regarding `CCCNC(=O)OC[C@H]1O[C@H](CCON=C(C)CCN2CCc3nc(-c4ccccc4)c(-c4ccccc4)cc3C2)C=C[C@@H]1Oc1ccc(OC)cc1`, the composite z-score is 0.274 in experiment [1]; -0.128 in experiment [2]; -0.155 in [3]; 0.0705 in experiment [5]; -0.0859 in experiment [6]; 0.0142 in experiment [7]. For the same compound, the composite z-score in experiment [8] was determined as 0.254; in [9], 0.431; in experiment [10], 0.67. Besides, in experiment [4], the z-score is -0.0345 (inactive).
As to `CC(C)CCN1CCc2nc(-c3ccccc3)c3c(c2C1)CO[C@@H](C)C3`, the composite z-score is -0.0208 in [1]; 0.233 in [2]; -0.148 in [3]; 0.476 in experiment [5]; 0.77 in experiment [6]; 0.516 in experiment [7]. Further, the values for the composite z-score in experiment [8], in experiment [9] and in [10] were 0.579, 0.689 and 0.55, respectively. In experiment [4], the z-score was 0.109 (inactive).
As to `C=CCN(C(=O)C1N(c2c(Cl)cccc2CO)C(=O)C2C(C(=O)O)C3C=CC21O3)c1ccc(OC)cc1` (stereo not given), the composite z-score in [1] is 1.51 and -0.251; in experiment [2] it was -0.0248 and -0.257; in experiment [3] it was 0.804 and 0.73; in experiment [5], -1.56 and -2.01; in [6], -1.29 and -0.754; in experiment [7], -1.86 and -2.26. In addition, the composite z-score in experiment [8] is -1.4 and -2.14; in experiment [9] it was -1.99 and -2.35; in experiment [10], -1.12 and -3.24. Also, the z-score in experiment [4] was -1.1 (inactive) and -0.88 (inactive).
`COC(=O)C1=C(C)N(Cc2ccccc2)[C@]23O[C@](C(=O)OC)(C(=O)N2[C@@H]1c1ccccc1)[C@H]1CCCC(=O)[C@H]13`: the composite z-score in experiment [1] is 0.355 and 0.285; in [2], 0.0172 and -0.338; in experiment [3] it was -0.298 and -0.45; in [5], 0.526 and 0.72; in [6] it was 0.201 and 0.287; in experiment [7], 0.218 and 0.506. Besides, the composite z-score is 0.336 and 0.515 in experiment [8]; 0.421 and 0.508 in [9]; 0.518 and 0.15 in [10]. The z-score in [4] was -0.0479 (inactive) and -1.41 (inactive).

For the origin of these results see PubChem BioAssay.
